HPGD block: qHTS Assay for Inhibitors of HPGD (15-Hydroxyprostaglandin Dehydrogenase) | Potency, µM, without a hit: at the highest dose activity change, negative = inhibition, usual class: inhibitors | 15-hydroxyprostaglandin dehydrogenase [NAD(+)] (Homo sapiens), P15428 | AID 894, 2007 | purified HPGD, NADH fluorescence kinetic, PGE2 substrate | actives 4.3% (n = 150,000); further: potency means the concentration at half of the fitted maximal effect
Target sequence (P15428 whole entry, looked up): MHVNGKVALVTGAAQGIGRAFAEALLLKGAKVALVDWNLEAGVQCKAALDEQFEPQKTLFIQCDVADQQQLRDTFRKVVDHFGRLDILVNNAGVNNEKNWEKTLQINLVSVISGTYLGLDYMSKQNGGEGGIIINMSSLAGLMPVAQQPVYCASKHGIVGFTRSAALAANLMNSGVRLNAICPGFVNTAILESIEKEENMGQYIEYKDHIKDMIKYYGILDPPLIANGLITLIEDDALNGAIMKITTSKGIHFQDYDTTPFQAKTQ
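NADH formation kinetics: reaction with 30 uM PGE2 and 1 mM NAD+ (final), 20 nM enzyme, Tris-HCl pH 8 with Tween 20, after 15 min compound preincubation at room temperature. Fluorescence change, last versus first of five reads.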
ALDH1A1 inh: qHTS Assay for Inhibitors of Aldehyde Dehydrogenase 1 (ALDH1A1); Potency, µM (highest dose often 75.3 µM), inactives show at the top dose activity, negative = inhibition, most hits filed as inhibitors; actives 7.3% (n = 220,000); Purified ALDH1A1, NADH fluorescence, propionaldehyde substrate;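 further: potency means the concentration at half of the fitted maximal effect; plate controls were no enzyme wells and a reference inhibitor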
IMPase Li cell: qHTS Assay for Identifying the Cell-Membrane Permeable IMPase Inhibitors: Potentiation with Lithium | Potency, µM (doses to about 59.4 µM), inactives show top-dose activity, negative = IMPase inhibition, actives largely listed as inhibitors | CHO-M1 cells, IP1 TR-FRET (IP-One), carbachol + lithium | AID 1457, 2008 | actives 0.35% (n = 210,000); active means well fitted inhibition curve with a large enough effect; inconclusive means small, poorly fitted or top-dose-only effect; inactive means no such curve, though single readings can be large or run the other way;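 further: IP1 builds up when IMPase is blocked and the TR-FRET signal falls; potency means the concentration at half of the fitted maximal effect; plate controls were basal vehicle for no effect and high inhibitor control for full effect; nearly all actives have a fitted effect of over 50% in size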
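Lithium-sensitised IP1 accumulation assay; M1-expressing CHO cells treated 30 min at 37C with compound. Competitive antibody detection by time-resolved FRET followed a 10 min room-temperature lysis step.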
IMPase inh: qHTS Assay for Identifying the Cell-Membrane Permeable IMPase Inhibitors | CHO-M1 cells, IP1 accumulation, HTRF TR-FRET ratio | inhibition (IP1 accumulation), % at 46.1 µM | 120,000 tested, under 10 active | Inositol monophosphatase 1 (Rattus norvegicus), P97697; active means well fitted curve in the direction sought with a large enough effect in the signal ratio, not every such curve was filed as active; inconclusive means small, poorly fitted or top-dose-only effect, or a change in a side signal; inactive means no such curve, though single readings can be large or run the other way; the % refers to the signal ratio;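 further: cells stimulated with carbachol in lithium chloride buffer; plate controls were DMSO basal wells for no effect and reference inhibitor wells for full effect; higher means more IMPase inhibition seen as more IP1 and lower FRET ratio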
Target sequence (P97697 whole entry, looked up): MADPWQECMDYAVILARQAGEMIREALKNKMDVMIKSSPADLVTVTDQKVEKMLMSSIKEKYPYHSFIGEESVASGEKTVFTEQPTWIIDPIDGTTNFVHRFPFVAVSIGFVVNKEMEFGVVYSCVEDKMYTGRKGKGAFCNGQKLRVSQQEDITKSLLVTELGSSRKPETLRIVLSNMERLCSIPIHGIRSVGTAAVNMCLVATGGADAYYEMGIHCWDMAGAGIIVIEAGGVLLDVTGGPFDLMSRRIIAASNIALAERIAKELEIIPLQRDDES
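Measured: the HTRF emission ratio (665/620 nm) plus the 620 nm donor channel, each fitted to the Hill equation to give AC50. Cells were CHO-M1 given compounds up to 46 uM and a 30 min carbachol stimulation at 37C.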
PNC inhibitor: High Content Assay for Compounds that inhibit the Assembly of the Perinucleolar Compartment. PC3M PTB-GFP, PNC prevalence imaging, 16 h; stronger effect = lower value. actives 3.1% (n = 140,000). activity change (PNC), negative = inhibition, % at 10 µM. AID 2417, 2010;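 active means readout at or below -70, meaning at least 70% loss of cells showing the perinucleolar compartment, a nuclear body marking cancer cells; inconclusive means readout between -30 and a set limit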;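 further: plate controls were DMSO wells for no effect and camptothecin positive control wells for full effect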
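Read-out is percentage of cells bearing a perinucleolar compartment, from automated 20x imaging of fixed, Hoechst-stained PC3M PTB-GFP cells. Cells were seeded 4 h, then exposed 16 h to compound (23 nl of library stock) in duplicate plates.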
The depositor's hits bear a star; ? = inconclusive; nt = no result shown; [ ] = dose if it differs, or a comment. Rows were chosen to be rich in hits. Some 11% of all compounds tested hit in one or more screens of this group. Unless noted, the call rests on the fitted dose curve; in most records, active means well fitted inhibition curve with a large enough effect (not every such curve was filed as active); inconclusive means small, poorly fitted or top-dose-only effect, or another doubt; inactive means no such curve, though single readings can be large or run the other way. Unless noted, on the % scale 0 is the no-effect control and ±100 the full control effect.

SMILES | HPGD block | ALDH1A1 inh | IMPase Li cell | IMPase inh | PNC inhibitor
CCCCCC#CCC#CCC#CCC#CCCCC(=O)O | -12.4% | -9.8% | 2.6% | nt | 19.0
N/C(=N\O)c1cn([C@@H]2O[C@@H](CO)[C@H](O)[C@@H]2O)c2ncnc(NO)c12 | -6.8% | -8.6%[13.5 µM] | 7.5% | nt | nt
COc1ccccc1OCc1ccc(C(=O)NCc2ccco2)o1 | -16.3% | -0.3% | 10.7%[38.3 µM] | ? | -86.4*
Cc1cccc(-n2c(C)cc(/C=N/O)c2C)c1 | ? | ? | 5.9% | nt | 6.6
O=C(O)Cc1ccc(C(=O)c2ccccc2F)s1 | 15.8µM* | 5.01µM* | 3.4%[38.3 µM] | -5.9 | 47.3
C=CCOC(=O)C(C(=O)CC)C(NC(=O)OC)c1ccc(F)cc1 (stereo not given) | nt | 16.3%[13.5 µM] | nt | nt | nt
COc1cc(C(=O)CSc2nncn2C)cc(OC)c1OC | -19.7% | 12.6µM* | -0.2%[38.3 µM] | 1.8 | -110.7*
Cc1ccc(Cn2nnc3c(=O)[nH]c(C4CCN(C(=O)Cc5cccs5)CC4)nc32)cc1 | ? | -4.3% | 3.6%[38.3 µM] | 13.2 | 28.3
O=C(Cc1nc2ccccc2[nH]1)c1ccc([N+](=O)[O-])cc1 | nt | 17.8µM* | nt | nt | nt
Cc1cccc(NC(=O)COC(=O)CCc2ccc(S(=O)(=O)N3CCOCC3)cc2)c1C | nt | 3.55µM* | -8.8% | nt | nt
COc1cc(OC)cc(C(=O)NNC(=S)Nc2ccccc2OC)c1 | -10.4% | 22.4µM* | 0.6% | nt | 47.8
Cc1nc(CN(C)C(=O)c2ccccc2OC2CCN(S(C)(=O)=O)CC2)cs1 | nt | 0.7% | 1.6% | nt | nt
COc1cccc(/C=N/n2c(-c3n[nH]c4c3CCC4)n[nH]c2=S)c1O | ? | ? | 18.0% | nt | 12.3
CCOc1ccc2nc(SCC(=O)c3ccc(C)s3)sc2c1 | 14.1µM* | ? | 27.1%[38.3 µM] | -0.3 | 33.9
Cc1ccc2nc(-c3cccc(S(=O)(=O)N(C)C)c3)cn2c1 | ? | ? | -10.5%[38.3 µM] | 1.9 | -20.3
CCC(Sc1nc2ccc(N)cc2s1)C(=O)Nc1nccs1 (stereo not given) | 25.1µM* | 7.94µM* | 56.4%[38.3 µM] | 7.4 | -21.6
O=C(Cc1ccccc1)Oc1coc(CSc2ncccn2)cc1=O | nt | 1.5% | -0.3% | nt | nt
CCOC(=O)Nc1sc(=S)n(C)c1C | 25.1µM* | 18.9µM* | 8.5% | -4.3 | -11.6
Cc1cc(OC(=O)CNC(=O)OC(C)(C)C)c2c(C)cc(=O)oc2c1 | 17.8µM* | 15.8µM* | ? | -15.2 | 16.5
CCN(CC)CCOC(=O)/C=C/c1ccccc1OC | ? | ? | 2.6% | nt | -11.4
O=C(/C(=N/N=C/c1ccc(O)c(O)c1O)c1ccccc1)c1ccccc1 | 2µM* | 6.3% | -7.5% | nt | -21.2
COc1ccc(-c2csc3ncn(-c4ccccc4)c(=O)c23)cc1OC | nt | 7.94µM* | 2.8% | nt | nt
S=c1[nH]cc(-c2ccccc2)n1-c1ccccc1 | 25.1µM* | 3.16µM* | 1.4%[38.3 µM] | 5.8 | 1.0
O=C1c2ccccc2CCC1CNCCc1ccc(O)cc1 (stereo not given) | nt | ? | 15.2% | nt | nt
CN1CCCc2cc(C=O)ccc21 | ? | 0.199µM* | 18.4% | -4.9 | -12.8
SMILES | HPGD block | ALDH1A1 inh | IMPase Li cell | IMPase inh | PNC inhibitor
COc1ccc(/C=C2\SC(=S)NC2=O)cc1OS(=O)(=O)c1ccc(NC(C)=O)cc1 | nt | 0.708µM* | 7.1% | nt | nt
C/C(=N\NC(=O)CCCCCNC(=O)c1ccccc1)c1ccccc1O | -10.3% | 7.6% | 4.4% | nt | 8.7
CC1=CN2C(=N)/C(=C/c3ccco3)C(=O)N=C2S1 | -21.5% | 12.6µM* | 4.5% | nt | -14.4
CCN(Cc1cc(Cl)cc(C)c1O)Cc1c(O)ccc2ccccc12 | -5.5% | -2.0%[13.5 µM] | 3.0% | nt | nt
COc1ccc(N2CCN(C(=O)COc3ncnc4ccccc34)CC2)cc1 | nt | 2.8% | -9.1% | nt | nt
CN(C)c1ccc(-c2nnn(CC(=O)Nc3ccccc3N3CCOCC3)n2)cc1 | ? | ? | 7.5%[38.3 µM] | 2.2 | 2.6
N/C(Cc1nc(-c2ccc(Br)cc2)cs1)=N\O | nt | 19.3% | -5.8% | nt | nt
Cc1c(NC(=O)C(C)NCC2CCCO2)c(=O)n(-c2ccccc2)n1C (stereo not given) | -5.9% | 15.2% | -18.3%[38.3 µM] | 2.3 | ?
COC(=O)c1ccccc1NC(=O)NCc1c(C)nn(C)c1C | nt | ? | 1.2% | nt | nt
COc1ccc(OC2C=CC(c3ccccc3)OC2CO)cc1 (stereo not given) | nt | 10.4%[13.5 µM] | nt | nt | nt
NC(Cc1ccccc1)=NCC(=O)O | -4.6% | -7.2%[13.5 µM] | 0.4% | nt | nt
Cc1ccc(NCc2nnc(SCC(=O)Nc3ncc(C)s3)n2CC2CCCO2)c(C)c1 (stereo not given) | -12.2% | 4.47µM* | -2.6%[38.3 µM] | 6.7 | -16.3
CCOC(=O)c1cnc(SCc2nc(N)nc(Nc3ccc(C)cc3)n2)nc1N | -26.0% | -5.3% | 32.1%[38.3 µM] | 5.3 | -81.2*
CCCCCNC(=O)c1ccc2c(=O)[nH]c3c(C(=O)NCC4CCCO4)sc(=S)n3c2c1 (stereo not given) | 11.2µM* | ? | 27.9%[38.3 µM] | 2.9 | 26.9
COc1ccc(CCNC(=O)c2ccc(N(C)S(=O)(=O)c3ccc(C)cc3)cc2)cc1 | nt | 17.4% | 16.8% | nt | nt
O=[N+]([O-])c1ccc(N2CCN(C(=S)NCc3ccc(Cl)cc3)CC2)cc1 | nt | 11.2µM* | 17.7% | nt | nt
CCOc1cc(/C=N/n2cnnc2)ccc1OS(=O)(=O)c1ccc(C)cc1 | nt | 22.4µM* | 11.0% | nt | nt
COc1ccc(CCNC(=O)c2cc(-c3ccc(C)c(C)c3O)n[nH]2)cc1OC | -28.0% | ? | 19.4%[38.3 µM] | 1.2 | ?
NNC(=O)c1sc2cc(C(F)(F)F)cnc2c1-c1cccs1 | nt | 0.199µM* | 3.8% | nt | nt
CCOC(=O)Cn1nnnc1C(CC)N(Cc1cccs1)Cc1cc2cc(C)ccc2[nH]c1=O (stereo not given) | ? | ? | 19.8%[38.3 µM] | 9.9 | 56.5
Cc1ccc(NC(=O)CN2C(=O)N/C(=C/c3ccc(C)o3)C2=O)cc1 | ? | 12.6µM* | -6.7%[38.3 µM] | 7.6 | ?
CC(C)C1O[C@H](/C=C\c2ccccc2)OCC1(C)C (stereo not given in full) | -11.6% | ? | -11.4% | nt | nt
O=c1cc(O)c2ccccc2n1Cc1ccccc1F | nt | ? | 0.8% | nt | nt
COC(=O)c1cc(OC)c(OC)cc1NC(=O)c1c(-c2ccccc2Cl)noc1C | -11.9% | 28.2µM* | 35.4%[38.3 µM] | 12.9 | 17.6
Cc1ccccc1NC(=O)c1ccccc1NC(=O)CCC(=O)O | 3.5% | 10.8% | -6.1% | nt | -109.0*
